# Assay results: PubChem BioAssay (Tox21)
# Values joined by “and” are separate entries in the source; they are usually repeats but may differ in a detail not shown here. Equal entries are not always repeated. Inconclusive results are not listed. Entries that show only a call come without a potency. A structure can be active in one record and inactive in another. Active and inactive are the calls of the source. Unless noted, calls follow the shape of the dose curve; as a rule, active = well fitted curve in the direction sought with a large enough effect in the repeat runs; inconclusive = weak or mixed curves; inactive = no such curve, though single readings can be large; an effect the other way counts as inactive or inconclusive.
# Experiments:
# [1] = target: Acetylcholinesterase (Homo sapiens) (UniProt P22303); assay: Acetylcholinesterase (AChE) small molecule antagonists: enzyme-based qHTS assay (AID 1347397; calls by dose curve; also: nearly all actives have a fitted effect of over 55% in size); conditions: Potency: AChE enzyme activity inhibition
# Sequence of Acetylcholinesterase (Homo sapiens) (P22303 whole entry, looked up): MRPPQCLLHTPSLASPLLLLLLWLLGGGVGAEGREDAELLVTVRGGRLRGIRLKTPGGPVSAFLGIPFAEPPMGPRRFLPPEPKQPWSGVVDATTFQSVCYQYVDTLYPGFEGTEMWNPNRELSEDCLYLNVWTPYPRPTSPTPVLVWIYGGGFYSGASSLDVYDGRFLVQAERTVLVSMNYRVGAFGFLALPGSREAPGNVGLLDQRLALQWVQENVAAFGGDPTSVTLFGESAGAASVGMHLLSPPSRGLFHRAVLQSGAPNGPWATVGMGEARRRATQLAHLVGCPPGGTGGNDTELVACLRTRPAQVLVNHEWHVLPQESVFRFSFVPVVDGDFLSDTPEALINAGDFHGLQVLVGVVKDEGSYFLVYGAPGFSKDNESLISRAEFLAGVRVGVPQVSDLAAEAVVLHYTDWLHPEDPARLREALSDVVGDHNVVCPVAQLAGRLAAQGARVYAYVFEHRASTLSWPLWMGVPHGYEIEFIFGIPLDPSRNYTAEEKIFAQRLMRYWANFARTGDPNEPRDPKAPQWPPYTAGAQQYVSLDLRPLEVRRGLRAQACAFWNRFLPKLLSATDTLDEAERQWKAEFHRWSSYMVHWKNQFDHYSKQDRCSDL
# In short: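 First, recombinant human AChE (50 mU/mL as dispensed) received test compound or DMSO. Second, plates stood 30 min at room temperature. Third, DTNB and acetylthiocholine were added, followed by 10 min at room temperature and colorimetric detection.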
# [2] = target: Acetylcholinesterase (Homo sapiens) (UniProt P22303); assay: Acetylcholinesterase (AChE) small molecule antagonists: fluorescence cell-based qHTS assay (AID 1347398; calls by dose curve; also: nearly all actives have a fitted effect of over 50% in size); conditions: Potency: AChE activity
# In short: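 Homogeneous quantitative HTS format. SH-SY5Y cells seeded at 2,000 per well settle overnight at 37 C. Compound pretreatment runs 30 min (37 C, 5% CO2); substrate/probe mix then reacts 40 min at RT before reading 490/520 nm.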
# [3] = target: Acetylcholinesterase (Homo sapiens) (UniProt P22303); assay: Acetylcholinesterase (AChE) small molecule antagonists: enzyme-based qHTS assay with human liver microsomes (AID 1347399; calls by dose curve; also: nearly all actives have a fitted effect of over 60% in size); conditions: Potency: qHTS inhibition
# In short: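 Recombinant human AChE (50 mU/mL in the enzyme mix) and human liver microsomes (0.25 mg/mL final) were preincubated with compound and NADPH (0.25 mg/mL final) for 30 min at 37 C. Acetylthiocholine/DTNB was then added; thiocholine was read colorimetrically after 10 min at room temperature.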
# [4] = target: Cytochrome P450 2D6 (Homo sapiens) (UniProt P10635); assay: Cytochrome P450 Family 2 Subfamily D Member 6 (CYP2D6) small molecule antagonists: luciferase reporter qHTS assay (AID 1671196); also: nearly all actives have a fitted effect of over 50% in size; as to activity change, negative = inhibition: series mostly up to about 120 µM
# Sequence of Cytochrome P450 2D6 (Homo sapiens) (P10635 whole entry, looked up): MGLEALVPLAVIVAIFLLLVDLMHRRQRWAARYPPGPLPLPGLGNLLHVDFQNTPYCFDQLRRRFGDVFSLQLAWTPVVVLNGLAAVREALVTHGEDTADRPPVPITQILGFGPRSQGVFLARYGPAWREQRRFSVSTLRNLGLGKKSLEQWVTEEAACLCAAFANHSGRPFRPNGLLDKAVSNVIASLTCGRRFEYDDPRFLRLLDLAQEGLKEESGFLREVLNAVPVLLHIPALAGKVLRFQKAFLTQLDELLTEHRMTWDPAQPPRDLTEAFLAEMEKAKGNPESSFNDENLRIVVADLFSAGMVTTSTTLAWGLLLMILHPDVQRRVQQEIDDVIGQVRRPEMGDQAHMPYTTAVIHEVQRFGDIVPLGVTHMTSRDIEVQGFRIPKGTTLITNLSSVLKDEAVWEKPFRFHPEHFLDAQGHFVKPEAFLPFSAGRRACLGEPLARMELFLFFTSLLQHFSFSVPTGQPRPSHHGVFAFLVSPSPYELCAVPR
# In short: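 Room-temperature luminescent CYP2D6 activity assay: compound preincubated 10 min with enzyme–substrate mix, NADPH-initiated reaction 1 h, detection reagent 20 min before reading.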
# [5] = target: Cytochrome P450 2C19 (Homo sapiens) (UniProt P33261); assay: Cytochrome P450 Family 2 Subfamily C Member 19 (CYP2C19) small molecule antagonists: luciferase reporter qHTS assay (AID 1671197); also: nearly all actives have a fitted effect of over 65% in size; as to activity change, negative = inhibition: series mostly up to about 120 µM
# Sequence of Cytochrome P450 2C19 (Homo sapiens) (P33261 whole entry, looked up): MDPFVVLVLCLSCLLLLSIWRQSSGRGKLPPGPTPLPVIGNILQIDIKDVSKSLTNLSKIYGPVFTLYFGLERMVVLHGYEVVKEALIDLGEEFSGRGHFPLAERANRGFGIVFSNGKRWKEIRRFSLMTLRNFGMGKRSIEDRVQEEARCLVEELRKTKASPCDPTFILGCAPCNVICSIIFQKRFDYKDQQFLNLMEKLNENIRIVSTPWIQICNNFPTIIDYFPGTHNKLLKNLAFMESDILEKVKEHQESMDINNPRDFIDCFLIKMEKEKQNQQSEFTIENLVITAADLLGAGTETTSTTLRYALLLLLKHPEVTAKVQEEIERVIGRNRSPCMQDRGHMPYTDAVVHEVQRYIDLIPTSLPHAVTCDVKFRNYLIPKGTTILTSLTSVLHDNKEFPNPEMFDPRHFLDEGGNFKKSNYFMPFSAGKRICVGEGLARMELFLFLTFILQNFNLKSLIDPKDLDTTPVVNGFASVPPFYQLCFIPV
# In short: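 Light output is proportional to CYP2C19 activity: proluciferin substrate is converted to luciferin, then detected by a luciferin detection reagent that also stops the 1 h, 37C NADPH-driven reaction. Ketoconazole serves as positive control.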
# [6] = target: Cytochrome P450 2C9 (Homo sapiens) (UniProt P11712); assay: Cytochrome P450 Family 2 Subfamily C Member 9 (CYP2C9) small molecule antagonists: luciferase reporter qHTS assay (AID 1671198); also: nearly all actives have a fitted effect of over 50% in size; as to activity change, negative = inhibition: series mostly up to about 120 µM
# Sequence of Cytochrome P450 2C9 (Homo sapiens) (P11712 whole entry, looked up): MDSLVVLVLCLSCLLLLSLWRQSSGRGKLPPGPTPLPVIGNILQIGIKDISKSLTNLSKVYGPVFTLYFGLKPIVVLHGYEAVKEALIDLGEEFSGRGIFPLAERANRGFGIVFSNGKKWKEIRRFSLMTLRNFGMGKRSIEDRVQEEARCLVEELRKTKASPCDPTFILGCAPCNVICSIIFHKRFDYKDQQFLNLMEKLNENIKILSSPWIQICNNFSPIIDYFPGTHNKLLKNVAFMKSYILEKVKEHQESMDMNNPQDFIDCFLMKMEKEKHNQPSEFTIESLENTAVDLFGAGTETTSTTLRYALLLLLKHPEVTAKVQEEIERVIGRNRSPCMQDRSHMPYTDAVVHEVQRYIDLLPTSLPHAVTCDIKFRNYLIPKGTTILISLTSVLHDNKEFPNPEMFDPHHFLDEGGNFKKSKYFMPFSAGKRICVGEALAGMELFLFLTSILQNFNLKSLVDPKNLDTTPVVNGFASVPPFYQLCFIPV
# In short: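 Enzyme-substrate mix preincubated with compound 10 min at room temperature; reaction started with NADPH regeneration solution, 1 h 37C. Luminescent luciferin product read after 20 min detection reagent.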
# [7] = target: Voltage-gated inwardly rectifying potassium channel KCNH2 (Homo sapiens) (UniProt Q12809); assay: Human Ether-a-go-go-Related Gene (hERG) channel small molecule antagonists: fluorescence cell-based qHTS assay (AID 1671200); also: nearly all actives have a fitted effect of over 50% in size;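 as to activity change, negative = inhibition: hERG-expressing U2OS cells given a thallium stimulus after FluxOR II dye loading; series mostly up to about 77 µM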
# Sequence of Voltage-gated inwardly rectifying potassium channel KCNH2 (Homo sapiens) (Q12809 whole entry, looked up): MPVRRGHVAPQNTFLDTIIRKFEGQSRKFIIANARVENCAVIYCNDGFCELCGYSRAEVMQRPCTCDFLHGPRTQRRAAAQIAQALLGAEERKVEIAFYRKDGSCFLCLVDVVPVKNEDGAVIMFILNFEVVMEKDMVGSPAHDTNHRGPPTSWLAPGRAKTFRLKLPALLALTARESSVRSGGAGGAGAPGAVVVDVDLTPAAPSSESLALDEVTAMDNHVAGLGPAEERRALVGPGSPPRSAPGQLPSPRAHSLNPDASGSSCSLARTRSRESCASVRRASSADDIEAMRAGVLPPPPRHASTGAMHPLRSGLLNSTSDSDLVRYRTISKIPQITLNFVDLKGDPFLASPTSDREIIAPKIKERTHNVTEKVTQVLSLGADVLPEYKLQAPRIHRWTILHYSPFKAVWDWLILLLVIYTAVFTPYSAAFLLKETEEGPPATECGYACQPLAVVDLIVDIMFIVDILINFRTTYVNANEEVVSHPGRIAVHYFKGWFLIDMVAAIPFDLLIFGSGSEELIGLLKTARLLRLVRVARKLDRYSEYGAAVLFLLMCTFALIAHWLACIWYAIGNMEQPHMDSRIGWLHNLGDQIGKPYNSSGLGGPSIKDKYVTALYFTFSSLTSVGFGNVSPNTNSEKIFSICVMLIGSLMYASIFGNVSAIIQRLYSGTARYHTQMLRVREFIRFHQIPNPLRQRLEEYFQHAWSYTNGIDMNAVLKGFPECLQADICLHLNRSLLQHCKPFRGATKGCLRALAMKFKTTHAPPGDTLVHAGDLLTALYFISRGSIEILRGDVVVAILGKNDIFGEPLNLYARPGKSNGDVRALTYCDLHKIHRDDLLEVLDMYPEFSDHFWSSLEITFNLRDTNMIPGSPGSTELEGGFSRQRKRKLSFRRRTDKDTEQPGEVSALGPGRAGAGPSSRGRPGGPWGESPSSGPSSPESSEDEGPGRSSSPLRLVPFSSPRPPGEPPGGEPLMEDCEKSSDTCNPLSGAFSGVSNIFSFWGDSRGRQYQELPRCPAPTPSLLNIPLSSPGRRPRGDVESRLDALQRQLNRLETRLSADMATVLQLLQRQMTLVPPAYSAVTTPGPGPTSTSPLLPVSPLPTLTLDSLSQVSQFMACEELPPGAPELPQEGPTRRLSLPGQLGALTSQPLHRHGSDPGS
# In short: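 hERG-U2OS cells plated overnight at 37 C, loaded with FluxOR II dye 1 h at RT in dark; after 10 min, thallium stimulus added. Fluorescence (480/540 nm) read kinetically for 2 min at 1 s intervals.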
# [8] = target: Cytochrome P450 3A4 (Homo sapiens) (UniProt P08684); assay: Cytochrome P450 Family 3 Subfamily A Member 4 (CYP3A4) small molecule antagonists: luciferase reporter qHTS assay (AID 1671201); also: nearly all actives have a fitted effect of over 50% in size; as to activity change, negative = inhibition: series mostly up to about 120 µM
# Sequence of Cytochrome P450 3A4 (Homo sapiens) (P08684 whole entry, looked up): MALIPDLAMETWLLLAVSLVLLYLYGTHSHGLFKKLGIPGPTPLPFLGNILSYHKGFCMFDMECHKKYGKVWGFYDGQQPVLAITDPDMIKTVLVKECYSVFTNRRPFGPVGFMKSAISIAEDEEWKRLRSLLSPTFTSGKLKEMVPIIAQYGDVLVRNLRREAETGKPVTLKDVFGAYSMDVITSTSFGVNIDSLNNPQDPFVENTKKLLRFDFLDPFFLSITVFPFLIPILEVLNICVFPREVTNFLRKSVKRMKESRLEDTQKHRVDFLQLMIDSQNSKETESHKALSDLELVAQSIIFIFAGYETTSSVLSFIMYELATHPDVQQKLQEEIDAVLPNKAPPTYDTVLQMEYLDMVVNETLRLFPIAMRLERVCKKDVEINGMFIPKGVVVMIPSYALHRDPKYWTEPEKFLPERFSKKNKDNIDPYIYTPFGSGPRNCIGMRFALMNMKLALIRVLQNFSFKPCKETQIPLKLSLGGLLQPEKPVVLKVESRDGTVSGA
# In short: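 P450-Glo CYP3A4 luminescent assay: compounds preincubated 10 min at room temperature with enzyme and proluciferin substrate, NADPH regeneration added, 1 h room-temperature reaction, stopped with luciferin detection reagent; luminescence read after 20 min. Ketoconazole positive control.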
# [9] = target: Cytochrome P450 1A2 (Homo sapiens) (UniProt P05177); assay: Cytochrome P450 Family 1 Subfamily A Member 2 (CYP1A2) small molecule antagonists: luciferase reporter qHTS assay (AID 1671199); also: nearly all actives have a fitted effect of over 50% in size; as to activity change, negative = inhibition: series mostly up to about 120 µM
# Sequence of Cytochrome P450 1A2 (Homo sapiens) (P05177 whole entry, looked up): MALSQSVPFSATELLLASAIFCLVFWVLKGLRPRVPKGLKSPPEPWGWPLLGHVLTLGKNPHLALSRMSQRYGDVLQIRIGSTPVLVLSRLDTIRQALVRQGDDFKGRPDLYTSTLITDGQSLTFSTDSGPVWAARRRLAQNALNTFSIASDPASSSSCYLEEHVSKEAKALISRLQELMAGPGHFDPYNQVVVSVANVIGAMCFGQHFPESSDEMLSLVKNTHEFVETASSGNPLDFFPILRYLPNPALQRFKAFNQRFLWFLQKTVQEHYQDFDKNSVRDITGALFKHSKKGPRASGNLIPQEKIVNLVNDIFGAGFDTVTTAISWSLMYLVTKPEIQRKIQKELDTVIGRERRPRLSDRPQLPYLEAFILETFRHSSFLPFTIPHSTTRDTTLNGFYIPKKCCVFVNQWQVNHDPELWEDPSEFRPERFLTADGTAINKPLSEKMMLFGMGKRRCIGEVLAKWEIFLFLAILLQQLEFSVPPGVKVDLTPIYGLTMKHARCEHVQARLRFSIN
# In short: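 Room-temperature CYP1A2 reaction with proluciferin substrate: compounds added from DMSO, 10 min preincubation, NADPH regeneration for 1 h. Luciferin detection reagent then added; luminescence recorded as RLU.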
# Potency is read from the fitted curve at half-maximal effect.
Structure (SMILES),Potency [1],Potency [2],Potency [3],Potency [4],Potency [5],Potency [6],Potency [7],Potency [8],Potency [9],"activity change, negative = inhibition [5]"
CCOP(=S)(OCC)OP(=S)(OCC)OCC,72.9 µM (active) and 79.6 µM (active),10.3 µM (active) and 11.2 µM (active),36.5 µM (active) and 20 µM (active),inactive,8.18 µM (active) and 17.8 µM (active),32.6 µM (active) and 35.6 µM (active),inactive,32.6 µM (active) and 39.9 µM (active),,
C[C@]12CC[C@H]3[C@@H](CCC4=CC(=O)CC[C@@H]43)[C@@H]1CC[C@@H]2O,inactive,inactive,inactive,inactive,39.6 µM (active) and 8.71 µM (active),inactive,inactive,inactive,inactive,
Nc1ccc([N+](=O)[O-])cc1N,inactive,inactive,inactive,inactive and 71 µM (active),25.2 µM (active),39.9 µM (active) and 63.3 µM (active),inactive,35.6 µM (active) and inactive,35.6 µM (active) and 31.7 µM (active),
O=C1C(Cl)=C(Cl)C(=O)c2ccccc21,35.7 µM (active) and 25.2 µM (active),11.3 µM (active) and 25.2 µM (active),79.9 µM (active) and 31.7 µM (active),17.9 µM (active) and 17.8 µM (active),7.99 µM (active) and 5.64 µM (active),5.04 µM (active) and 4.48 µM (active),21.9 µM (active),17.9 µM (active) and 17.8 µM (active),17.9 µM (active) and 8.94 µM (active),
CC(O)CN(CC(C)O)CC(C)O (centres undefined),inactive,inactive,inactive,inactive,inactive,inactive,inactive,inactive,inactive,
CC[n+]1c(-c2ccccc2)c2cc(N)ccc2c2ccc(N)cc21,79.3 µM (active),31.6 µM (active) and 12.3 µM (active),inactive,562 nM (active) and 2.19 µM (active),7.07 µM (active) and 5.49 µM (active),35.4 µM (active) and 30.9 µM (active),inactive,,9.99 µM (active) and 10.2 µM (active),
CCOP(=O)(O)OCC (tested in a mixture with another compound),inactive and 31.4 µM (active),inactive and 39.6 µM (active),inactive,40.3 µM (active) and 886 nM (active),79 µM (active),inactive and 55.9 µM (active),inactive and 6.12 µM (active),inactive and 55.9 µM (active),79 µM (active),
CCNc1nc(Cl)nc(NC(C)(C)C#N)n1,inactive,inactive,inactive,inactive,inactive,,inactive,,39.9 µM (active),
ClCC(Cl)CCl,inactive,inactive,inactive,28.5 µM (active) and inactive,inactive,,inactive,inactive,44.8 µM (active),
CN(C)P(=O)(N(C)C)N(C)C,inactive,inactive,inactive,inactive,inactive,inactive,inactive,inactive,inactive,
O=NN1CCOCC1,inactive,inactive,inactive,inactive,inactive,inactive,inactive,inactive,inactive,
Clc1ccccc1-c1nnc(-c2ccccc2Cl)nn1,inactive,inactive,inactive,inactive,31.4 µM (active) and 6.31 µM (active),inactive,inactive,inactive,5.59 µM (active) and 7.08 µM (active),
ClC(Cl)(Cl)Br,inactive,inactive,inactive,inactive,39.4 µM (active),,inactive,inactive,inactive,17.8% [at 23.6 µM] (inactive)
CCOC(=O)c1ccccc1N,inactive,inactive,inactive,inactive,inactive,inactive,inactive,inactive,28.1 µM (active) and 31.7 µM (active),
O=C1CCCO1,inactive,inactive,inactive,inactive,inactive,inactive,inactive,inactive,34.7 µM (active) and inactive,
C[N+](C)(C)CC(=O)[O-],inactive,inactive,inactive,inactive,inactive,inactive,inactive,inactive,inactive,
c1ccc2c(c1)Nc1ccccc1S2,inactive,inactive,inactive,inactive,2.24 µM (active) and 8.71 µM (active),,inactive,,731 nM (active) and 645 nM (active),

Structure (SMILES),Potency [1],Potency [2],Potency [3],Potency [4],Potency [5],Potency [6],Potency [7],Potency [8],Potency [9],"activity change, negative = inhibition [5]"
Cc1ccc([N+](=O)[O-])cc1,inactive,inactive,inactive,inactive,inactive,,inactive,inactive,inactive,
CCC[CH2][Sn]([Cl])([Cl])[CH2]CCC,inactive,inactive,inactive,36 µM (active),8.07 µM (active) and 22.4 µM (active),36 µM (active),39.4 µM (active) and 17.4 µM (active),inactive,inactive,
C=CC(=O)OCC(CC)(COC(=O)C=C)COC(=O)C=C,inactive,inactive,inactive,65 µM (active) and 63.3 µM (active),16.3 µM (active) and 15.9 µM (active),13 µM (active) and 28.3 µM (active),inactive,818 nM (active) and 2.52 µM (active),39.9 µM (active),
CC(C)=CC1C(C(=O)OCc2cccc(Oc3ccccc3)c2)C1(C)C (centres undefined),inactive,inactive,inactive,39.9 µM (active) and inactive,7.96 µM (active),3.17 µM (active) and 3.09 µM (active),inactive,inactive,,
NC(=O)CN1CCCC1=O,inactive,inactive,inactive,inactive,inactive,inactive,inactive,inactive,inactive,
O=NN(c1ccccc1)c1ccccc1,inactive,inactive,inactive,21.9 µM (active) and inactive,39 µM (active) and 35.6 µM (active),34.8 µM (active) and 63.3 µM (active),inactive,inactive,34.8 µM (active),
Nc1ncn[nH]1,inactive,inactive,inactive,inactive,inactive,inactive,inactive,inactive,inactive,
CN(C)c1ccccc1,inactive,inactive,inactive,inactive,29 µM (active) and 41.6 µM (active),inactive,inactive,32.5 µM (active) and inactive,,
Oc1ccc(Cl)cc1Cl,inactive,inactive,inactive,inactive,70.5 µM (active) and inactive,inactive,inactive,inactive,35.3 µM (active) and 39.9 µM (active),
OC(c1ccc(Cl)cc1)(c1cncnc1)c1ccccc1Cl (centres undefined),inactive,inactive,inactive,36.2 µM (active) and 35.6 µM (active),229 nM (active) and 283 nM (active),7.23 µM (active) and 6.33 µM (active),49.8 µM (active) and 54.9 µM (active),182 nM (active) and 224 nM (active),,
COc1ccc(C=O)cc1OC,inactive,inactive,inactive,inactive,9.04 µM (active) and 71 µM (active),inactive,inactive,inactive,32.1 µM (active) and 31.7 µM (active),
CN(C)c1nc(=O)n(C2CCCCC2)c(=O)n1C,inactive,inactive,inactive,inactive,inactive,inactive,inactive,inactive,inactive,
CC(C)(c1ccccc1)c1ccc(O)cc1,inactive,inactive,inactive,inactive,inactive,11.2 µM (active) and 12.6 µM (active),inactive,inactive,inactive,
O=C(O)CF,inactive,inactive,inactive,inactive,inactive,inactive,inactive,inactive,inactive,
OCCOCCO,inactive,inactive,inactive,inactive,82.1 µM (active) and inactive,inactive,inactive,inactive,inactive,
N#Cc1nn(-c2c(Cl)cc(C(F)(F)F)cc2Cl)c(N)c1S(=O)C(F)(F)F (centres undefined),inactive,inactive,inactive,11.3 µM (active) and 6.17 µM (active),5.06 µM (active) and 9.77 µM (active),2.01 µM (active) and 3.09 µM (active),inactive,,inactive,
Nc1ccc2ccccc2c1,inactive,inactive,inactive,24.3 µM (active) and 15.9 µM (active),9.69 µM (active) and 31.7 µM (active),27.3 µM (active) and 31.7 µM (active),inactive,19.3 µM (active) and 17.8 µM (active),1.72 µM (active) and 2 µM (active),
